High-throughput results as filed in PubChem BioAssay.
Only some compounds are listed: those with a hit (about 6.5% of all), similar ones and a draw of the others.
FMDV inh: High Throughput Screening for Foot and Mouth Disease Virus Antivirals. Potency, µM (series often up to 57.9 µM), for the others: top-dose activity change, negative = inhibition, actives largely listed as inhibitors. FMDV antiviral cell-based qHTS. actives 1.2% (n = 410,000); calls by dose curve; tested in HEK293T cells; note: read-out not given here; potency is the fitted concentration of half-maximal effect; nearly all actives have a fitted effect of over 45% in size
VACV Venus inh: qHTS for Stage-Specific Inhibitors of Vaccinia Orthopoxvirus: Venus Reporter Primary qHTS; AID 720580, 2013; Potency, µM (doses to about 36.5 µM), without a hit: at the highest dose activity change, negative = inhibition, usual class: inhibitors; actives 0.46% (n = 330,000); Vaccinia virus Venus reporter expression, fluorescence; calls by dose curve; tested in A549 cells; note: potency is the fitted concentration of half-maximal effect; nearly all actives have a fitted effect of over 30% in size
VACV mCherry inh: qHTS for Stage-Specific Inhibitors of Vaccinia Orthopoxvirus: mCherry Reporter Primary qHTS; AID 720579, 2013; actives 0.63% (n = 310,000); Vaccinia virus mCherry reporter infection, fluorescence; Potency, µM (highest dose often 36.5 µM), for inactives: top-dose activity change, negative = inhibition, actives largely listed as inhibitors; calls by dose curve; tested in A549 cells; note: potency is the fitted concentration of half-maximal effect; nearly all actives have a fitted effect of over 35% in size
Lassa entry inh: qHTS for Inhibitors of binding or entry into cells for Lassa Virus; Potency, µM (titrated, usually from 37.9 µM), for the others: top-dose activity change, negative = inhibition, most hits filed as inhibitors; Lassa virus pseudotype entry inhibition, cell reporter; actives 1.2% (n = 300,000); AID 540256, 2011; calls by dose curve; tested in HEK293 cells; note: potency is the fitted concentration of half-maximal effect; nearly all actives have a fitted effect of over 50% in size
Marburg entry inh: qHTS for inhibitors of binding or entry into cells for Marburg Virus; Marburg virus pseudotyped entry inhibition, cell reporter; Potency, µM (titrated, usually from 37.8 µM), inactives show at the highest dose activity change, negative = inhibition, usual class: inhibitors; actives 1.8% (n = 300,000); calls by dose curve; tested in HEK293 cells; note: potency is the fitted concentration of half-maximal effect
HCMV inh: qHTS Assay for inhibitors of the human cytomegalovirus (HCMV) | HFF cells, HCMV-luciferase reporter, 72 h; active compounds read low | activity change, negative = inhibition, % at 57.5 µM | actives 4.5% (n = 410,000) | AID 1259415, 2018; in the data active = activity change below about -60%; inconclusive = no clear call, values can overlap the other calls; inactive = above about -39%
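HFF cells seeded 16 h at 37C, treated with compounds, infected with luciferase-reporter HCMV at MOI 1 PFU/cell; luciferase read at 72 h post infection, normalized to buffer-only and Salinomycin controls.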
* = called active by the depositor; i = inactive; u = inconclusive; x = not tested or not shown; ! = not confirmed by another sample; [ ] = dose if it differs, or a comment. % is set by controls: 0 for no effect and ±100 for the full control effect.

SMILES | FMDV inh | VACV Venus inh | VACV mCherry inh | Lassa entry inh | Marburg entry inh | HCMV inh
CCCN1C(=O)C[C@H](S(=O)(=O)c2ccccc2)[C@H]1c1ccc(C#N)cc1 | x | x | x | x | x | -19
O=C(Nc1ccc(Oc2c(F)c(F)c(F)c(F)c2F)cc1)OC1CCN2Cc3ccccc3N=C12 (stereo not given) | 20µM* | -13% | -4% | u | u | x
Cc1ccc(CNC(=O)CCN2C(=O)C(C)Oc3ccc(C)cc32)cc1 (stereo not given) | -8% | -8% | -3% | 11%[46.1 µM] | u | -3
CC(C)CCc1noc(CN(C)CCC2CCOCC2)n1 | -17% | -17% | -3% | -12% | 0%[46.1 µM] | -19
C[C@]12CCC3C(CC[C@H]4C[C@@H](O)CC[C@]34C)[C@H]1C=CC2=O (stereo not given in full) | 20µM* | u | u | u | u | 0
O=C(c1ccccc1)c1ccc(OCCn2cnc3ccccc3c2=O)cc1 | u | -25% | -30% | 25µM* | -14% | 33
CCOc1ccccc1NC(=O)CSc1nc(-c2cccs2)cc(C(F)(F)F)n1 | -12% | -19% | -22% | 0%[46.1 µM] | 1%[46.1 µM] | -2
CCN(CC)P(=O)(Nc1ccccc1Br)c1ccc(N(C)C)cc1NC(=O)c1ccco1 (stereo not given) | u | -2% | -11% | -17%[46.1 µM] | u | -61*
CCc1nnc(SC(CC)C(=O)Nc2ccc(OC)c(Cl)c2)c2cc3occc3n12 (stereo not given) | u | -13% | 2% | -18%[46.1 µM] | x | u
Clc1ccc(OCCCCCN2CCCC2)c(Br)c1 | 0% | -1% | -13% | u | u | u
CC[C@@H](C)[C@H](CNC)NC[C@@H](Cc1cccc2ccccc12)NCCc1cccc(C(F)(F)F)c1 | -69% | u | u | x | x | -99*
O=C(CCn1c(=O)c2cccn2c2ccc(F)cc21)NCc1cccc(F)c1 | -27% | -7%[7.34 µM] | -14%[7.34 µM] | x | x | -30
CCC1(C2CCN(C(=O)c3coc4c3C(=O)CCC4)CC2)NC(=O)N(CCc2scnc2C)C1=O (stereo not given) | 11% | 2% | -4% | x | x | x
O=C(NCCc1ccc(F)cc1)C(=O)NCC1CCCN1S(=O)(=O)c1ccccc1 (stereo not given) | 40µM* | -23% | u | 7.1µM* | u | -34
COCCNC(=O)C(C)(C)n1cc(-c2ccc(OC)c(OC)c2)cn1 | x | x | x | x | x | 5
CCCN(Cc1ccccc1)C(=S)Nc1ccc(OC(F)F)cc1 | 70% | -10% | -20% | 17% | u | 15
CCN(CC)S(=O)(=O)c1ccc(-c2nnc(SCc3nnc(-c4ccc(C)cc4)o3)n2CC)cc1 | 0% | x | x | 2% | 0% | u
C#CCNc1c2c(nc3ncnn13)CC(C)CC2 (stereo not given) | -6% | -16% | -6% | x | x | -101*
Cc1nn(CC(=O)N2CCCCCC2)c(=O)c2cc3occc3n12 | 5% | -5% | -7% | 0%[46.1 µM] | -5%[46.1 µM] | -62*
c1nc(N2CCOCC2)c2[nH]cnc2n1 | 4% | 5% | x | 15% | -2% | 0
CC(C)CC(=O)Nc1nnc(SCC(=O)Nc2nccs2)s1 | -11% | -7% | -22% | -4% | 27% | -63*
Cc1cccc(N2CCN(C(=O)c3cn(C)c(=O)c4c3c3ccccc3n4C)CC2)c1C | -3% | x | x | 6.5µM* | u | 4
CCN(CCO)C(=O)c1cnn(-c2ncc3c(n2)-c2ccccc2CCC3)c1C1CC1 | 38% | -19% | -18% | x | x | x
O=C(c1cscn1)N1CCOc2ccc(CN3CCC(Oc4cccnc4)CC3)cc2C1 | -15% | -5% | -7% | x | x | x
CCN1CCN(CC(=O)c2ccc(C)cc2)CC1 | -11% | x | x | x | x | -67*
SMILES | FMDV inh | VACV Venus inh | VACV mCherry inh | Lassa entry inh | Marburg entry inh | HCMV inh
Cc1ccc(NC(=O)CSc2nc3c(oc4ccccc43)c(=O)n2Cc2ccco2)cc1 | 22% | -6% | -10% | x | -1%[46.1 µM] | -1
Cc1cccc(C)c1OCc1cc(C(=O)N2CCN(c3ccccc3)CC2C)no1 (stereo not given) | -11% | -13% | i | u | 13µM* | -24
Cc1nnc(N2CCC(C(=O)NCc3cccc(Cl)c3)CC2)c2nn(-c3ccccc3)c(C)c12 | -23% | -11% | -17% | u | x | -103*
Cc1ccc(C2N=C(Nc3nc4ccccc4o3)NC3=C2C(=O)CC(C)(C)C3)cc1 (stereo not given) | x | -8% | -15% | x | x | x
NS(=O)(=O)c1ccc(CCNC(=O)C2COc3ccccc3C2)cc1 (stereo not given) | -3% | -6%[7.34 µM] | -13% | -3%[46.1 µM] | x | 24
Cc1ccc(OC(F)F)c(NC(=O)Nc2cccc(C(F)(F)F)c2)c1 | u | x | x | u | u | -99*
O=C(NCc1ccccc1Cl)[C@@H]1[C@@H](CO)[C@@H]2Cn3c(cccc3=O)[C@@H]2N1C(=O)C1CCC1 | x | x | x | x | x | 3
COc1ccc(CCNC(=S)Nc2ccc(OC)cc2)cc1 | -6% | x | x | 1% | -22% | -66*
N#C/C(=C(/N)Sc1ccc(N)cc1)c1ccccc1C(F)(F)F | 29% | x | x | x | x | x
Cc1cccc(CN2CCN(C(=O)Cc3ccccc3)CC2)c1 | -14% | -5% | u | 4%[46.1 µM] | 14%[46.1 µM] | 25
N/C(=N\OC(=O)c1ccc(Cl)cc1Cl)c1ccccc1 | -71% | x | x | 8.2µM* | u | 30
CCOC(=O)c1c(C)[nH]c(C)c1S(=O)(=O)NCC(=O)Nc1cccc(SC)c1 | 14% | 2% | -8% | 11%[46.1 µM] | x | 2
CCN(CC)S(=O)(=O)c1cccc(NC(=O)COC(=O)c2[nH]c(C)c(C(C)=O)c2C)c1 | 11µM* | u | -28% | x | x | -85*
Cc1ccc(-n2c(O)c(/C=N/NC(=O)C3COc4ccccc4O3)c3ccccc3c2=O)cc1 (stereo not given) | -21% | -18% | -25% | -23% | u | -61*
Oc1ccc2ccccc2c1/C=N/Nc1nnc(-c2ncc[nH]2)c2ccccc12 | -3% | x | x | u | 6.5µM* | -102*
COc1ccc(NC(=O)COc2ccccc2C(=O)Nc2ccccc2)cc1 | x | -10% | -14% | x | x | x
CN(C)CCCN1c2ccc3ccccc3c2Sc2cccc(Cl)c21 | -18% | u | u | u | u | 3
COc1ccc(C2CC23N=C(c2ccccc2)OC3=O)cc1 (stereo not given) | 22µM* | -18% | i | -16% | u | -7
